Screening results as filed in PubChem.
Only a selection was taken, and hits are over-represented in it overall.
Sm TGR inh: qHTS Assay for the Inhibitors of Schistosoma Mansoni Peroxiredoxins | purified TGR, DTNB reduction, TNB absorbance 405 nm | Potency, µM (highest dose often 114 µM), for the others: top-dose activity change, negative = inhibition, actives largely listed as inhibitors | Schistosoma mansoni thioredoxin glutathione reductase (TGR), Q962Y6 | 360,000 compounds, 3% hits; also: potency is read from the fitted curve at half-maximal effect; % is scaled to controls: 0 for no effect and ±100 for the full control effect; nearly all actives have a fitted effect of over 60% in size
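TGR 20 nM + NADPH 100 uM (dispensed conc.), cpd preinc 15 min RT; start with NADPH (500 uM addition) then DTNB (15 mM addition). Kinetic TNB absorbance, 405 nm filter. Four-parameter Hill fit across titration.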
Tb PYK inh: qHTS of Trypanosoma Brucei Inhibitors | pyruvate kinase (Trypanosoma brucei), Q57TT1 | TbPYK enzyme, Kinase-Glo Plus ATP luminescence, 45 min | Potency, µM (series often up to 76.8 µM), for inactives: at the top dose activity, negative = inhibition, usual class: inhibitors | 410,000 compounds, 0.12% hits | AID 624173, 2012; also: potency is read from the fitted curve at half-maximal effect; % is scaled to controls: 0 for no effect and ±100 for the full control effect; nearly all actives have a fitted effect of over 50% in size
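TbPYK + substrate in 50 mM TEA pH 7.2, 100 mM KCl, 10 mM MgCl2, 0.05% BSA, 0.01% Tween-20; cpd pinned; ADP 130 uM final; 45 min RT; Kinase-Glo Plus 10 min; luminescence endpoint.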
FBPA Giardia inh: qHTS Assay for Inhibitors of Fructose-1,6-bisphosphate Aldolase from Giardia Lamblia | A8B2U2 | purified Giardia FBPA | Potency, µM (titrated, usually from 59.6 µM), without a hit: at the top dose activity, negative = inhibition, hits mostly inhibitors | 290,000 compounds, 0.71% hits; also: potency is read from the fitted curve at half-maximal effect; % is scaled to controls: 0 for no effect and ±100 for the full control effect; nearly all actives have a fitted effect of over 55% in size
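40 nM FBPA preincubated 10 min at RT with compound (up to 57.5 uM final), then substrate plus GAPDH/TPI/NAD/arsenate coupling and diaphorase/resazurin added. Fluorescence read after 20 min at RT, 525/598 nm.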
LmPK inh: qHTS Assay for Inhibitors of Leishmania Mexicana Pyruvate Kinase (LmPK); 290,000 compounds, 0.37% hits; Potency, µM (top dose mostly 57.5 µM), without a hit: at the highest dose activity change, negative = inhibition, hits mostly inhibitors; purified LmPK, Kinase-Glo ATP luminescence, 1 h; Q27686; also: potency is read from the fitted curve at half-maximal effect; % is scaled to controls: 0 for no effect and ±100 for the full control effect
Target sequence (Q27686 whole entry, looked up): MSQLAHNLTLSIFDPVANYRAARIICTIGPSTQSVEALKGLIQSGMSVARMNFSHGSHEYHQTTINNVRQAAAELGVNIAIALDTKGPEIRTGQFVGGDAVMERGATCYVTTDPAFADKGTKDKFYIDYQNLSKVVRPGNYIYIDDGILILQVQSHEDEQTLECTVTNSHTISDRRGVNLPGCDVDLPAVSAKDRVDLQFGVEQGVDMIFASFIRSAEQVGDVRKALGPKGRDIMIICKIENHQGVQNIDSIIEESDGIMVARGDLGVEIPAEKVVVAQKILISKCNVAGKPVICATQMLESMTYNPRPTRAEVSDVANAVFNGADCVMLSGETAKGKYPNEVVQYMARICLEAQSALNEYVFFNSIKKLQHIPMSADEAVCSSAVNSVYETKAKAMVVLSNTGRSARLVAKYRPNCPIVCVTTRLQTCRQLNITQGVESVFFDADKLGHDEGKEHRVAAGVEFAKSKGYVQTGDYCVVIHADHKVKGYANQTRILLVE
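Purified LmPK (0.1 nM) with 0.5 mM PEP and 0.1 mM ADP in imidazole buffer pH 7.2 with MgCl2/KCl, 1 h at room temperature. ATP formed was read by luciferase luminescence and normalized to no-enzyme and uninhibited controls.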
Shiga toxin inh: A qHTS for Small Molecule Inhibitors of Shiga Toxin; Vero cells, Shiga toxin protein synthesis inhibition reporter; AID 2315, 2010; 290,000 compounds, 9.2% hits; inhibition, % at 38.7 µM; in the data active = inhibition mostly above about 28%, no sharp cut-off; inactive = mostly below about 43%; also: 0% is about no effect
Cycloheximide cs: Cycloheximide Counterscreen for Small Molecule Inhibitors of Shiga Toxin; max response, %; AID 2314, 2010; 300,000 compounds, 12% hits; cell reporter, cycloheximide protein synthesis inhibition counterscreen; in the data active = max response mostly above about 13%, no sharp cut-off; inactive = mostly below about 14%; also: read at 38.3 µM for the half of the compounds with a filed dose; 0% is about no effect
The depositor's hits bear a star; ? = inconclusive; / = no result given; + = active, no number; [ ] = remark or other dose. Unless noted, calls follow the shape of the dose curve; as a rule, active = well fitted curve in the direction sought with a large enough effect; inconclusive = small, poorly fitted or top-dose-only effect, or another doubt; inactive = no such curve, though single readings can be large; an effect the other way counts as inactive or inconclusive.

SMILES	Sm TGR inh	Tb PYK inh	FBPA Giardia inh	LmPK inh	Shiga toxin inh	Cycloheximide cs
CCOC(=O)COn1c(=O)c(-c2cc3ccccc3o2)[n+]([O-])c2ccccc21	3%	-2%	-16%	-3%	172*	72*
O=C1NC(=S)N(C(=O)c2ccc(F)cc2)/C1=C/c1cccnc1	-8%	-14%	6%	-3%	8	9
Cc1cccc(NC(=O)CN(CC2CCCO2)C(=O)c2ccc(S(C)(=O)=O)cc2)c1C (stereo not drawn)	6%	2%	/	/	/	/
O=C(CN1C(=O)CC(c2ccco2)Sc2ccccc21)NCC1CCCO1 (stereo not drawn)	13µM*	-8%	-23%	5%	-15	-2
O=C(N/N=C/c1cccnc1)c1ccccc1OCc1cccc(Br)c1	6%	-3%	-1%	8%[11.5 µM]	-22	-2
Cc1nn(C)cc1/C=N/NC(=S)Nc1ccccc1	2%	?	?	-5%	175*	71*
Clc1ccccc1NN=Cc1ccccn1	/	2%	/	/	/	/
COc1cccc(C(NC(C)=O)c2ccc3cccnc3c2O)c1 (stereo not drawn)	-4%	?	-24%	-5%	-6	0
COc1cc(/C=C/c2nc(C#N)c(NC(C)c3ccccc3)o2)cc(OC)c1OC (stereo not drawn)	-5%	-2%	/	/	/	/
COc1cc(NC(=O)CSC2=Nc3ccccc3N=C(c3ccc(F)cc3)C2)cc(OC)c1	-1%	-6%	/	/	/	/
CCOC(=O)c1ccc(NC(=O)c2oc(=O)c3ccccc3c2-c2ccccc2)cc1	5%	2%	/	/	/	/
Cc1ccc(N(C(=O)c2snc(C(N)=O)c2N)C(C(=O)NC2CCCC2)c2ccco2)cc1 (stereo not drawn)	40µM*	1%	0%	1%	-3	8
S=c1[nH]nc(-c2ccncc2)n1/N=C/C(Cl)=C\c1ccccc1	/	?	14%	0%	61*	24*
CCCCN(Cc1cc2cc(C)ccc2[nH]c1=O)C(=O)c1cccc(Cl)c1	3%	0%	/	/	/	/
CN(Cc1nc(C(c2ccccc2)c2ccccc2)no1)CC1COCCO1 (stereo not drawn)	2%	4%	-19%	14µM*	47	15*
COc1ccc(-c2csc(C(C)(O)c3ccncc3)n2)cc1OC (stereo not drawn)	/	-5%	/	/	/	/
O=c1c(-c2ccc(O)cc2)coc2cc(O)cc(O)c12	-10%	-6%	4%	-3%	112*	31*
O=C(N/N=C/c1ccoc1)c1ccc([N+](=O)[O-])cc1	-17%	-7%	/	-2%	10	13
CCc1nnc(NC(=O)Nc2ccc(Cl)cc2)s1	-1%	4%	2%	-2%	52*	25*
CCc1ccc(S(=O)(=O)NCc2cccs2)cc1	2%	-1%	/	-1%	27	4
Cc1ccccc1OCC(=O)N(Cc1ccco1)c1c(N)n(Cc2ccccc2)c(=O)[nH]c1=O	45µM*	0%	/	/	/	/
O=c1cc(-c2ccccc2)oc2c(O)c(O)ccc12	/	/	7.9µM*	/	/	/
COc1ccc(OCC(=O)NNC(=O)C(=O)Nc2ccc(C)cc2)cc1	-2%	-5%	-1%	10%	14	24*
O=C(/C=C/c1cccc([N+](=O)[O-])c1)NC(=S)Nc1ccc(CN2CCOCC2)cc1	-4%	-6%	0%	1%	-3	-1
Cc1ccc(S(=O)(=O)N/N=C/c2ccccc2O)cc1	-10%	4%	-22%	-8%	-5	-2
COc1cccc(C(c2c(O)cc(C)n(Cc3ccco3)c2=O)N2CCC(C)CC2)c1 (stereo not drawn)	11µM*	6%	/	/	/	/
Oc1c(Br)cc(Cl)cc1C=Nc1ccc(N2CCOCC2)cc1	6%	-5%	-24%	-10%	-14	-1
N/C(=N\OC(=O)Cc1ccc(-c2ccccc2)cc1)c1cccc([N+](=O)[O-])c1	-25%	0%	0%	3%	-19	-2
Cc1nc(COc2ccc(C(=O)Nc3ccccc3N3CCOCC3)cc2)cs1	-6%	0%	8%	3%	26*	9
Cc1cc2ncc(C(=O)Nc3ccsc3C(=O)O)c(C)n2n1	-14%	?	-9%	25µM*	20	18*
